High-throughput results as filed in PubChem BioAssay.
A selection: hits, their analogues and other compounds. The true share with any hit is near 1.9%.
14-3-3 Bad inh: disrupts binding of bovine 14-3-3 zeta to phospho-Bad peptide; P63103; TR-FRET 14-3-3zeta/Dy647-pBad peptide displacement, 1 h; inhibition, % at 21.7 µM; 220,000 compounds, 0.71% hits;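 active = inhibition above about 70%, limit read from the data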
eIF4E 4G PPI: inhibitors of eIF4E and eIF4G interaction in translation initiation. P63073+Q04637. TR-FRET eIF4E-eIF4GI(517-606) binding, 2 h. inhibition, % at 21.7 µM. 220,000 compounds, 0.37% hits;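 active = inhibition above about 30%, limit read from the data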
Target sequence (P63073 whole entry, looked up): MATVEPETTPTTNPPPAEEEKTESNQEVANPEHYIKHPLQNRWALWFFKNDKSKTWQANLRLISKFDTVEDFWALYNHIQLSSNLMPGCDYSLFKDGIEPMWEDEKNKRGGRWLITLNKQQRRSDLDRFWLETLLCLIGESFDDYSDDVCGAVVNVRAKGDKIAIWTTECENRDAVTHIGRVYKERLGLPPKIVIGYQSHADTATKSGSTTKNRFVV
Target sequence (Q04637 whole entry, looked up): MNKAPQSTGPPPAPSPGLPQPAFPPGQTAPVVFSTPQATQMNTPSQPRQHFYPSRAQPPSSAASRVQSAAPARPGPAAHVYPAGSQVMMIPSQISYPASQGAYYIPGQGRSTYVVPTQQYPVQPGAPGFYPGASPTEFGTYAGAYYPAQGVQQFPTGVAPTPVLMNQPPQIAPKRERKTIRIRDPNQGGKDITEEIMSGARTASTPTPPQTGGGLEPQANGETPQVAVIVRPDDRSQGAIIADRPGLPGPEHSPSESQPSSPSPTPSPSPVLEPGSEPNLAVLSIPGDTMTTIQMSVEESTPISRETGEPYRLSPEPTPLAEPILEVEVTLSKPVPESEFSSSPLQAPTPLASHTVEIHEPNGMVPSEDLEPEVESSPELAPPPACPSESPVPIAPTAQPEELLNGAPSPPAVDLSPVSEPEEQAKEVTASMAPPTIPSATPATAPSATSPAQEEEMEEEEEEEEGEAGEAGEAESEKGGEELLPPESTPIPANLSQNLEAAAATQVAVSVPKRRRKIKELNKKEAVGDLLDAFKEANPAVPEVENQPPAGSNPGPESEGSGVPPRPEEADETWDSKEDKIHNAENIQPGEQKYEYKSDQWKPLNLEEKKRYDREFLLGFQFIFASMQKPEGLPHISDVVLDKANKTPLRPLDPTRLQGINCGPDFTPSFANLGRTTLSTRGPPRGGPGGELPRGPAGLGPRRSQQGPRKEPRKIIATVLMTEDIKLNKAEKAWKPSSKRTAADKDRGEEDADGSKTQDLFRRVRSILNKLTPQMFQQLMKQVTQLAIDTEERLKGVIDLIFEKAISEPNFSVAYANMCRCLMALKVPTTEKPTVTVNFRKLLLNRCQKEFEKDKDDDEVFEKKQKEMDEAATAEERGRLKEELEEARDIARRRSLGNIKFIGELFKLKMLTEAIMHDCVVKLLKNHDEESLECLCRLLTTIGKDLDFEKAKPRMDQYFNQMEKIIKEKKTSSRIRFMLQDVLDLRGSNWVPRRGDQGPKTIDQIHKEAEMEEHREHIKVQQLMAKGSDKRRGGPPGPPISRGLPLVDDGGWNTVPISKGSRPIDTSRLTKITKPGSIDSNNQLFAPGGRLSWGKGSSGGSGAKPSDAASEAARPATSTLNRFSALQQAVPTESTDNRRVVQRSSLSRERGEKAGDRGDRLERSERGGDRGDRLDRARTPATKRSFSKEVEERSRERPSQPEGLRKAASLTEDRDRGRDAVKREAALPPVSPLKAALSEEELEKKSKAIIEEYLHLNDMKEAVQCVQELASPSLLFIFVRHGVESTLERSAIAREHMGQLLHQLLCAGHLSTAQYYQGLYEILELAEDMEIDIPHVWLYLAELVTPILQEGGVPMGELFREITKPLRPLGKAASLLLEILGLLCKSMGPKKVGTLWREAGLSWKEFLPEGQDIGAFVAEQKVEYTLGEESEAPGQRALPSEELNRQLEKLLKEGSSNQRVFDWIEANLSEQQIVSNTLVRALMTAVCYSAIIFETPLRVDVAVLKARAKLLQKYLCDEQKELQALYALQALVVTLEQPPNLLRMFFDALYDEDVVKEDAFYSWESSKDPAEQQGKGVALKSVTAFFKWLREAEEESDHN
MLLE-PAM2 inh: blocks PAM2 peptide binding to the PABP1 MLLE domain; P11940; GST-MLLE / FITC-PAM2 fluorescence polarization; inhibition, % at 20 µM; 360,000 compounds, 0.36% hits; AID 588489; in the data active = inhibition above about 35%, passing the limit was not always enough
PABP FP inh: PABP-poly(A) binding inhibition. calls only at 35 µM. PABP-poly(A) RNA binding, fluorescence polarization. 290,000 compounds, 1% hits. P11940;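 also: calls also rest on retests at 20 µM and on dose response follow-up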
eIF4H inh: inhibitors of RNA binding by human eIF4H; Q15056; eIF4H fluorescence polarization binding assay; inhibition, % at 35 µM; 290,000 compounds, 0.94% hits; AID 2012;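 also: calls also rest on retests at 20 µM and on dose response follow-up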
Hits are given with their value; - = inactive; ? = inconclusive; . = no result given; + = active, no number; [ ] = another dose, or the depositor's remark. Unless noted, no rule for the calls is given here.

SMILES	14-3-3 Bad inh	eIF4E 4G PPI	MLLE-PAM2 inh	PABP FP inh	eIF4H inh
Cc1ccc(CNc2oc(-c3ccco3)nc2C#N)cc1	-	-	-	-	-
COc1cccc(/C=c2/s/c(=C(\C#N)C(=O)N3CCOCC3)n(-c3ccccc3)c2=O)c1	76.4[fluorescence artefact?]	-	-	-	-
CCC(C)NC(=O)Cn1cnc2sc(C)c(S(=O)(=O)N3CCCCC3)c2c1=O (centres undefined)	.	.	-	-	-
Cc1cc(C(=O)C(C)Cl)c(C)n1Cc1ccco1 (centres undefined)	-	-	-	+	101
COc1cccc(NC(=S)NC2CC(C)CC(C)(C)C2)c1 (centres undefined)	.	.	-	.	.
CCOC(=O)C[C@H]1c2ccc(C(F)(F)F)cc2S(=O)(=O)N1c1cccc(OC)c1	.	.	-	.	.
Cc1ccc(Cl)c(OCCCCN(C)Cc2ccccc2)c1	77	-	-	-	-
CCC(C)(C)n1nnnc1C(c1cc2ccc(OC)cc2[nH]c1=O)N1CCc2ccccc2C1 (centres undefined)	-	-	71.5	-	-
COc1ccc(C(c2nnnn2Cc2cccs2)N2CCN(c3ccccc3F)CC2)cc1OC (centres undefined)	83	-	-	-	-
CCOC(=O)CSc1c(-c2ccccc2)c2cc(Cl)ccc2[nH]c1=O	-	-	-	-	+
Cc1noc(C)c1C(=O)OCC(=O)NCc1ccccc1	.	.	-	.	.
c1ccc2c(c1)OCc1cn[nH]c1-2	-	51	-	-	-
Cc1c(C(=O)OCC[N+]2(C)CCCCC2)oc2ccccc12	-	-	-	+	-
COC(=O)C1CC(=O)N(c2ccc(OCc3ccccc3Cl)cc2)C1 (centres undefined)	.	.	-	+	103
N#Cc1ccc(-c2cccnc2)nc1SCC(=O)Nc1sc2c(c1C#N)CCC2	-	-	-	-	-
O=C1NCC(Nc2ccc(Br)cc2)C(=O)N1 (centres undefined)	.	.	-	.	.
O=C(Nc1ccccc1C(=O)O)c1cncc(Br)c1	-	-	-	-	0.6
CC=CCn1c(SCc2ccccc2)nc2c1c(=O)[nH]c(=O)n2C	.	.	42.5	.	.
c1ccc(Oc2c3ccccc3nc3ccccc23)cc1	-	-	.	-	-
O=C1Nc2ccccc2/C1=N/N=C/c1ccc(-c2ccc([N+](=O)[O-])cc2)o1	95	-	-	-	-
Cc1cc(=O)n2c(n1)SCOC2	-	-	-	-	-
CCN(CC)c1cccc(OCC(=O)N(C)CCC#N)c1	-	-	-	+	60
O=C(Nc1ccc(C(=O)N2CCCCC2)cc1)[C@H]1O[C@@H](n2ccc(=O)[nH]c2=O)[C@H](O)[C@@H]1O	.	.	-	.	.
Cc1cc(C(F)(F)F)n(-c2nc(C(=O)O)cs2)n1	-	-	-	+	1.5
COc1ccc(CNC(=O)c2cn(Cc3ccccc3F)c(=O)s2)cc1	.	.	-	.	.
SMILES	14-3-3 Bad inh	eIF4E 4G PPI	MLLE-PAM2 inh	PABP FP inh	eIF4H inh
O=C(NCCCn1ccnc1)c1ccc(-c2cccc(C(F)(F)F)c2)o1	.	.	-	.	.
Cc1cc(C(=O)COC(=O)C(C)NC(N)=O)c(C)n1Cc1ccco1 (centres undefined)	-	-	-	-	-
Cc1ccc(NC2=C(NC(=O)c3ccccc3)C(=O)c3ccccc3C2=O)cc1Cl	-	-	46.2	-	-
Cc1cc(C)nc(S/C=C/C(=O)c2ccccc2F)n1	-	-	42	-	-
COc1ccc(CC(=O)O/N=C(\N)c2cccc([N+](=O)[O-])c2)cc1	-	-	-	+	?
COc1ccc(CNC(=O)CC[C@H]2O[C@@H](n3cnc4c(NC(=O)c5ccccc5)ncnc43)[C@H](O)[C@@H]2O)cc1	.	.	-	.	.
CC(=O)/C(N=Nc1nc2c([nH]1)c(=O)n(C)c(=O)n2C)=C(\C)O	-	-	55	-	-
COc1ccccc1CNC(=O)C1CC(c2ccc([N+](=O)[O-])cc2)=NO1 (centres undefined)	-	-	-	-	-
CCC[N+]1(CC#CC(O)(c2ccccc2)C2CCCCC2)CCCCC1 (centres undefined)	-	-	-	-	-
CCCCNC(=O)c1ccc2nc(-c3ccco3)c(-c3ccco3)nc2c1	-	-	-	+	93.9
O=C(NCCO)c1nc(C(=O)c2ccccc2)c2ccccc2n1	.	.	-	.	.
N#Cc1c(-c2ccco2)cc(-c2ccccn2)nc1N	-	-	-	+	70
N#Cc1ccsc1NC(=O)CN1CCN(c2ccccc2)CC1	-	-	-	-	-
CC(=O)NC(c1ccccc1)c1nc(-c2ccc(F)c(Cl)c2)cs1 (centres undefined)	.	.	-	.	.
O=C(NC1CCCC1)C(c1ccccn1)N(C(=O)c1csnn1)c1ccc(F)cc1 (centres undefined)	.	.	-	-	-
CCN(C(=O)Cc1cccs1)c1nnc(-c2cc(OC)c(OC)c(OC)c2)s1	-	-	-	-	-
COc1cc2oc(-c3ccc(O)cc3)cc(=O)c2c(O)c1OC	-	58	-	-	-
O=C(NCCCO)c1ccc2nc(-c3ccco3)c(-c3ccco3)nc2c1	-	-	-	-	-
O=C1N=C(N2CCOCC2)S/C1=C/c1cc2c(cc1[N+](=O)[O-])OCO2	-	-	-	+	87
Nc1nc(-c2cccc(F)c2)cs1	-	-	39	-	-
CCn1c(SCC(=O)N/N=C/C=C/c2ccco2)nnc1-c1ccc(OC)cc1	80.1[fluorescence artefact?]	-	-	-	-
COc1ccc(OC)c(Cc2nnc(CCC(=O)NCc3ccsc3)o2)c1	-	-	-	-	-
NC(=O)C12CCCC(Br)(CCC1)C2	-	92	-	-	-
COC(=O)Sc1nnc(-c2ccc(Br)cc2)o1	-	70.5	.	-	-
COc1ccc(OCC2CCNCC2)cc1	.	.	-	-	-
SMILES	14-3-3 Bad inh	eIF4E 4G PPI	MLLE-PAM2 inh	PABP FP inh	eIF4H inh
O=C(/C=C/c1ccco1)c1ccccc1O	-	82	-	-	-
CCCCCNc1nc(N2CCCC2)c2c(c1C#N)CCN(C)C2	-	-	-	+	59
CCCCCCCCCC(=O)N/N=C/c1ccc(C)s1	-	52[fluorescence artefact?]	-	-	-
O=C(CSc1nnc(-c2ccccc2F)o1)N1CCNC1=O	.	.	-	.	.
CN(Cc1ccc(OC(F)F)cc1)C(=O)c1ccc2nccnc2c1	-	-	-	-	-
CN(C(=O)CN1C(=O)S/C(=C\c2ccccc2Cl)C1=O)C1CCS(=O)(=O)C1 (centres undefined)	.	.	-	-	-
Cc1ccc(O)c(C=Nc2ccc3[nH]ncc3c2)c1	-	-	-	+	68.4
C=CC[n+]1c(-c2ccc(OC)cc2)csc1NNC(=O)Nc1ccccc1	-	-	-	+	69.5
